Assay [1] deals with XIP peptide (Xip251-270) binding. Kind of assay: small-molecule binders of XIP peptide, primary screen, biochemical, small-molecule microarray, fluorescence 635/667 nm, 0.1 µg/mL protein (AID 1182). To be noted: fluorescent protein binding, 635 nm, higher = more signal, called active from +8 up or from −8 down.
A further assay concerns XIP peptide (Xip251-270). Kind of assay: small-molecule binders of XIP peptide, primary screen, biochemical, small-molecule microarray, fluorescence 635/667 nm, 0.5 µg/mL protein (AID 1183). To be noted: small-molecule microarray binding, fluorescence 635 nm; higher = more signal.
The nature of assay [2]: Plasmodium falciparum growth inhibition, primary screen, strain 3D7, DAPI fluorescence, 100 nL (AID 1184).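 Note: parasites grown inside human red blood cells in medium with human serum.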 To be noted: P. falciparum 3D7 growth, 3 d, higher = more signal.
Assay [3] has as its target Homeobox protein Hox-A13 (Mus musculus) (UniProt Q62424). Description: inhibitors of HoxA13-DNA binding, primary screen, biochemical, fluorescence polarization, labeled oligonucleotide (AID 1185). The note with it: 15 min, higher = more signal, called active from +8 up or from −8 down. In general terms: Fluorescence polarisation rises when a labelled molecule tumbles more slowly, as on binding a larger partner.

Assay [4] can be described thus: inhibitors of hydroxyurea-induced Chk1 phosphorylation, primary screen, imaging, HeLa, phospho-Chk1 antibody, percent positive cells (AID 1186). The note with it: hydroxyurea-induced phospho-Chk1 immunofluorescence imaging, higher = more signal.
Assay [5] can be described thus: inhibitors of hydroxyurea-induced Chk1 phosphorylation, primary screen, imaging, HeLa, phospho-Chk1 nuclear intensity (AID 1187). The note with it: hydroxyurea-induced phospho-Chk1 immunofluorescence imaging, higher = more signal.

The values below come from PubChem BioAssay.

Molecules are shown by their SMILES. Activity calls are given as the source filed them. Unless noted, the rule behind the calls is not given here.

Sequence of Homeobox protein Hox-A13 (Mus musculus) (Q62424 whole entry, looked up): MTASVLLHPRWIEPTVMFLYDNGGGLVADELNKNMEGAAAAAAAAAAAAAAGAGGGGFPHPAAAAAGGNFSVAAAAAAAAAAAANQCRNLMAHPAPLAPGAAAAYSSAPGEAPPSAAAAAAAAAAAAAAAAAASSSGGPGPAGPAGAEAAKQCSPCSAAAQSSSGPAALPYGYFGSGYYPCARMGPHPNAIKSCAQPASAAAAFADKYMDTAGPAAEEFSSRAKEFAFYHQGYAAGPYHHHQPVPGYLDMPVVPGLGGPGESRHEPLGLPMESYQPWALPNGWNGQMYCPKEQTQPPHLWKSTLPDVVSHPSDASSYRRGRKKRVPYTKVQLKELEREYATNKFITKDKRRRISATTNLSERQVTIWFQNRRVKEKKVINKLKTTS

For the compound `COc1cc2c(cc1O)C(C)N(Cc1sc3ccccc3c1Cl)CC2` (configuration not stated), the figures for the composite z-score (in assay [1]; in the assay with XIP peptide (Xip251-270)) were -0.173 (inactive) and 0.547, respectively. Moreover, the z-score is -1.37 in assay [2], -3.39 (inactive) in assay [3], -0.632 (inactive) in assay [4] and -0.817 (inactive) in assay [5].
On to `CN(C)CCCC[C@@H]1NC(=O)[C@H]2C[C@@H](C(=O)NCCCCCCNC(=O)CS)[C@@H](c3cccc(OCCO)c3)N2C1=O`, for which the composite z-score was 0.305 (inactive) in assay [1] and 0.603 with XIP peptide (Xip251-270). The z-score in assay [2] was 0.162; in assay [3], -1.91 (inactive); in assay [4], 0.542 (inactive); in assay [5], 0.68 (inactive).
For `COC(=O)c1ccc(OC)c(/C=C\CC(OC(=O)c2ccncc2)c2ccccc2)c1` (configuration not stated), the composite z-score is 0.601 (inactive) in assay [1] and 0.146 in the assay on XIP peptide (Xip251-270). Besides, the z-score in assay [2] was -1.33; in assay [3] it was -5.02 (inactive); in assay [4] it was -0.843 (inactive); in assay [5], -0.432 (inactive).
For the compound `CC(CO)N1C(=O)[C@@H]2[C@H]3C(=O)OCC=C[C@H]3OC23C=CCN(c2ccc4ccccc4c2)C(=O)[C@@H]13` (some centres not stated), the composite z-score in assay [1] is -0.0975 (inactive); in the assay with XIP peptide (Xip251-270), 0.547. The z-score in assay [2] is 0.48; in assay [3] it was -4.49 (inactive); in assay [4] it was -0.233 (inactive); in assay [5], 0.0823 (inactive).
As to `COC(=O)[C@@]1(Cc2ccc(F)cc2)[C@H]2c3cc(C(=O)N(C)C)n(CCF)c3C[C@H]2CN1C(=O)c1ccccc1`, the composite z-score was 0.588 (inactive) in assay [1] and 0.779 in the assay with XIP peptide (Xip251-270). Besides, the z-score was -0.552 in assay [2], -5.09 (inactive) in assay [3], -0.847 (inactive) in assay [4] and -0.595 (inactive) in assay [5].
Turning to `COC(=O)[C@@]1(Cc2ccccc2)[C@H]2c3cc(C(=O)N(C)C)n(CCF)c3C[C@H]2CN1C(=O)c1ccccc1`, the composite z-score is 1.3 (inactive) in assay [1] and -0.504 in the assay with XIP peptide (Xip251-270). Besides, the z-score in assay [2] was -0.684; in assay [3], -4.95 (inactive); in assay [4], -0.441 (inactive); in assay [5] it was -0.748 (inactive).
As to `CCN1C(=O)C2CC(=O)C3C(CN(S(=O)(=O)c4ccc(C)cc4)C3c3ccc(C)cc3)C2C1=O` (configuration not stated), the composite z-score is 0.761 (inactive) in assay [1] and -0.248 in the assay with XIP peptide (Xip251-270). Also, the z-score in assay [2] is 0.38; in assay [3], -4.69 (inactive); in assay [4] it was 0.137 (inactive); in assay [5] it was -0.0394 (inactive).
As to `CC(C)N1CC=CC23O[C@@H]4/C=C\CCCOC(=O)C4[C@H]2C(=O)N(C(C)CO)[C@@H]3C1=O` (some centres not stated), the composite z-score was -0.0835 (inactive) in assay [1] and 0.0575 with XIP peptide (Xip251-270). The z-score was 0.261 in assay [2], -4.1 (inactive) in assay [3], -1.36 (inactive) in assay [4] and -0.988 (inactive) in assay [5].
As to `C=CC[C@]1(C(=O)NCCN2CCOCC2)N=C(c2ccc(OCCCO)cc2)O[C@H]1c1ccccc1`, the results for the composite z-score (in assay [1]; in the assay with XIP peptide (Xip251-270)) were 0.212 (inactive) and 0.492, respectively. Besides, the z-score in assay [2] was -0.188; in assay [3], -6.22 (inactive); in assay [4] it was -0.116 (inactive); in assay [5], 0.106 (inactive).
For the compound `CC1(C)OB(/C=C\CC(OC(=O)c2ccncc2)c2ccccc2)OC1(C)C` (configuration not stated), the values for the composite z-score (in assay [1]; with XIP peptide (Xip251-270)) were 0.258 (inactive) and 0.478, respectively. For the same compound, the z-score was 0.78 in assay [2], -3.16 (inactive) in assay [3], 0.301 (inactive) in assay [4] and 0.415 (inactive) in assay [5].
Regarding `C=CC[C@H](OC(=O)Nc1ccc(SC)cc1)c1ccc(O)c(F)c1`, the composite z-score in assay [1] is 1.07 (inactive); in the assay on XIP peptide (Xip251-270), -0.193. Besides, the z-score is -0.249 in assay [2], -0.845 (inactive) in assay [3], 0.355 (inactive) in assay [4] and 0.417 (inactive) in assay [5].
In the case of `[N-]=[N+]=Nc1ccccc1C[C@]1(C(=O)N2CCCCC2)N=C(c2ccc(OCCCO)cc2)O[C@H]1c1ccccc1`, the values for the composite z-score (in assay [1]; in the assay with XIP peptide (Xip251-270)) were 1.48 (inactive) and 0.758, respectively. Moreover, the z-score in assay [2] is -2.34; in assay [3], -5.43 (inactive); in assay [4], -0.554 (inactive); in assay [5], -0.78 (inactive).
Take `COC(=O)[C@@]1(Cc2ccc(F)cc2)[C@H]2c3cc(C(=O)N(C)C)n(Cc4cccc5ccccc45)c3C[C@H]2CN1C(=O)c1ccccc1`: the composite z-score in assay [1] is 0.0361 (inactive); in the assay with XIP peptide (Xip251-270) it was 0.891. Also, the z-score in assay [2] was -1.51; in assay [3], -4.81 (inactive); in assay [4] it was 0.406 (inactive); in assay [5], 0.252 (inactive).
In the case of `[N-]=[N+]=Nc1ccccc1C[C@@]1(C(=O)NCC(O)CO)N=C(c2ccc(OCCCO)cc2)O[C@@H]1c1ccccc1N=[N+]=[N-]` (some centres not stated), the composite z-score in assay [1] was 0.0609 (inactive); in the assay on XIP peptide (Xip251-270), 0.0519. For the same compound, the z-score was -2.15 in assay [2], -2.28 (inactive) in assay [3], -0.0996 (inactive) in assay [4] and 0.263 (inactive) in assay [5].
For `O=C1OC[C@@H](c2ccccc2)n2cc(/C=C/c3ccccc3)cc21`, the composite z-score in assay [1] was 0.623 (inactive); in the assay with XIP peptide (Xip251-270) it was 0.505. In addition, the z-score is -0.0812 in assay [2], 0.816 (inactive) in assay [3], -0.481 (inactive) in assay [4] and -0.268 (inactive) in assay [5].
For the compound `COc1ccc([Si](C)(C)[C@@H]2[C@@H](CC(=O)N3CCC[C@H]3CO)O[C@]3(C(=O)N(Cc4cccc(N5C(=O)c6cccc7cccc5c67)c4)c4ccccc43)[C@H]2C)cc1`, the composite z-score was 3.7 (inactive) in assay [1] and 0.703 with XIP peptide (Xip251-270). Also, the z-score in assay [2] is -2.1; in assay [3], -2.34 (inactive); in assay [4] it was -0.798 (inactive); in assay [5] it was -0.489 (inactive).
For `C=CCNC(=O)[C@@H]1[C@H]2C(=O)O[C@H](c3ccccc3)[C@H](c3ccccc3)N2[C@H](c2ccc(O)cc2)[C@@]12C(=O)N(C(=O)OCCOC)c1ccc(C#CCC(C(=O)OC)C(=O)OC)cc12`, the composite z-score in assay [1] was 0.891 (inactive); in the assay with XIP peptide (Xip251-270), 0.756. Besides, the z-score in assay [2] is -1.7; in assay [3], -1.28 (inactive); in assay [4], -0.0611 (inactive); in assay [5] it was -0.187 (inactive).
